Measurements as given in PubChem BioAssay (NCI).
The panel holds about 83,000 compounds, 20% with a hit somewhere; the sample as a whole holds those more often.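 How to read the values: 0–100, growth inhibition (40 = 60% inhibited); 0, no net growth; -100 to 0, cell death (-40 = 40% of starting cells died; -100 = all dead).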 Values without a mark were called inactive. Calls of active or inactive are those of the source. How the source made its calls: active means growth percent below 10; inactive means the rest.

The molecules below were run on MDA-MB-468 breast (assay: NCI-60 one-dose screen, 48 h (100 = growth as untreated, 0 = no growth, -100 = all killed)). Details: 10 µM unless noted.

Row | Compound | growth
1 | CCCCN(C)N=Nc1ccc(C(N)=O)cc1 | 102%
2 | O=[N+]([O-])c1c(O)c(Cl)cc(Cl)c1Cl | 91.2%
3 | C=CC(=O)N1CCN(c2cccc(Oc3nccc(Nc4nnc(-c5ccc(Br)cc5)s4)n3)c2)CC1 | 84.4%
4 | COc1ccc(CCNC2=CC(=O)CCC2)cc1OC | 109%
5 | CC[C@]12C=CCN3CC[C@@]4(c5ccc(OC)cc5N(C)[C@H]4[C@@](O)(C(=O)OC)[C@@H]1OC(=O)CCCN1CCOCC1)[C@@H]32 | 108%
6 | c1cc2[nH]ncc2cc1-c1nc2ccc3[nH]ncc3c2c2c1CCC2 | 3.92% (active)
7 | N=c1sc(Cc2cc(Cl)ccc2Cl)cn1CC(=O)c1ccccc1 | 61.3%
8 | N#CC1=C(N)OC2=C(C(=O)CCC2)C1c1ccco1 (stereo not given) | 115%
9 | Cc1cc(Cc2cc(C)c(N)cc2N)c(N)cc1N | 95.4%
10 | COc1ccc(Nc2ncc(Br)c(NCCCNC(=O)C3CCC3)n2)cc1 | 71.2%
11 | C#CCn1cccc1CNc1ccc(OC)cc1 | -76.9% (active)
12 | COc1cc(/C=C2\SC(=S)N(/C=C/c3nc4ccccc4[nH]c3=O)C2=O)cc(OC)c1OC | 81.2%
13 | COc1cc2c(cc1OC)C1(C)N(CC2)C(=O)OC1(C)C (stereo not given) | 93.1%
14 | Cc1cccc(C)c1NCc1nnc(-c2ccco2)o1 | 100%
15 | Cc1ccc2c(n1)C(=O)C(Cl)=C(Nc1ccc(C(=O)OC(C)(C)C)cc1)C2=O | -50.3% [9.25 µM] (active)
16 | NC(=O)c1ccc[n+](CC(=O)N2CCN(c3cc4c(cc3F)c(=O)c(C(=O)O)cn4C3CC3)CC2)c1 | 87.2%
17 | CCN(CC)CCOC(=O)c1cccnc1 | 94.9%
18 | Cc1cc(OI)c(C(C)C)cc1-c1cc(C(C)C)c(OI)cc1C | 108%
19 | O=C(O)c1cn(C2CC2)c2cc(N3CCN(Cc4nc5c(cnn5-c5ccc([N+](=O)[O-])cc5)c(=O)[nH]4)CC3)c(F)cc2c1=O | 103%
20 | COc1cccc(-c2nc(-c3ccc(NS(=O)(=O)c4ccccc4)cc3)[nH]c2-c2ccnc(Br)c2)c1 | 18.3%

Row | Compound | growth
21 | Cn1c(=O)[nH]c(=O)c2nc3c(nc21)-c1ccccc1C3=O | 82.8%
22 | CCCCCCC(O)(c1ccc(F)cc1)C(CN1CCOCC1)c1ccccc1 (stereo not given) | 28%
23 | FC(F)(F)Oc1ccc2nc3nc4ccc[nH]c4cc3c2c1 | -25.5% (active)
24 | COC(=O)c1cc(Cl)cc([N+](=O)[O-])c1O | 95.3%
25 | O=C(O)/C=C/C(=O)NCc1ccccc1 | 101%
26 | CCN1CCN(c2ccc(NC(=O)Nc3ccc4c(ccn4-c4ccnc(C(=O)NC)c4)c3)cc2C(F)(F)F)CC1 | 65.9%
27 | COc1ccc(C(=O)C(CN(C)C)c2ccccc2)cc1 (stereo not given) | -58.5% (active)
28 | Nc1c(Br)cc(O)c2c1C(=O)c1ccccc1C2=O | -9.43% (active)
29 | O=C1NC(=O)C2C(=O)NC(=O)C1C21CCc2ccccc21 (stereo not given) | 101%
30 | O=S(=O)(NCCNc1nccc(-c2c(-c3cccc(F)c3)nc3sccn23)n1)c1ccc(Br)cc1 | 78.3%
31 | C#CCOc1ccc(C(Nc2cc(Cl)ccc2Cl)c2nnnn2C2CCCCC2)cc1 (stereo not given) | 88.5%
32 | CCN(CC)c1ccc(NC2=C(Cl)C(=O)c3nc(C)ccc3C2=O)cc1 | -45% (active)
33 | CC/C=C\C[C@@H]1C/C=C2/C(=O)C=C[C@H]2C/C=C\CCCC(=O)O1 | -63.3% (active)
34 | COc1cc(CNC(=O)CCCC/C=C/C(C)C)ccc1OCc1cn(-c2ccc(C(F)(F)F)cc2)nn1 | 84.8%
35 | CC1(C)C2CCC1(C)C1(C2)OCCS1 (stereo not given) | 89.8%
36 | Cc1ccc(NC(=O)c2cc(/C=C/C(=O)NO)cc(C(F)(F)F)c2)cc1Nc1nccc(-c2cccnc2)n1 | -24.4% (active)
37 | COCCOC(C)C(/C=N/NC(N)=S)=N/NC(N)=S (stereo not given) | 7.98% (active)
38 | Cc1ccc(NC(=O)c2ccc(CN3CCN(C)CC3)cc2)cc1Oc1ccc(-c2[nH]nc3ncnc(N)c23)cc1 | 59.3%
39 | CCCCC(C=O)(C=C=C(C)C)CC (stereo not given) | 108%
40 | O=Nc1ccc2ccccc2c1O | 68.3%
